The supplement of paper PMC10646978
± gives the standard deviation.

Legend:
Settings in all cases: modulator concentration 10 µM
[1] = tested on: RAW-Dual (murine macrophage reporter line); experiment: NF-kB reporter (SEAP) activity fold change vs agonist alone; higher = enhanced NF-kB activity
Procedure, shortened: (§1)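 RAW-Dual murine macrophage reporter cells were seeded at 50 000 per well in 384-well plates and pre-incubated 1 hour at 37 °C with compound pin-transferred to 10 μM final. After 1 hour, a PRR agonist was added and cells incubated overnight. Supernatant NF-κB (SEAP, QUANTI-Blue, 620 nm absorbance) and IRF (Lucia luciferase, QUANTI-Luc, luminescence) signals were divided by the mean agonist-only control on the same plate to give fold change. Two replicate plates were averaged, with errors by propagation.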

[2] = tested on: RAW-Dual (murine macrophage reporter line); experiment: IRF reporter (Lucia luciferase) activity fold change vs agonist alone; higher = enhanced IRF activity
Procedure, shortened: as §1

[3] = tested on: RAW-Dual (murine macrophage reporter line); experiment: viability score (confluency relative to resting cells, overnight) (fraction); higher = more viable, active = viable (0.7 or more)
Procedure, shortened: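 Two confluency masks, generated with IncuCyte software over all imaged wells, were applied to IncuCyte images of RAW-Dual macrophages. The cells, in 384-well plates, had been exposed overnight to 10 μM final compound. The viability score is confluency as a fraction of resting cells, and a compound met the cutoff only with both masks above 70% of resting cells.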

[4] = agonist: CpG ODN 1826 0.5 ug/mL

SMILES | NF-kB reporter [1, 4] | NF-kB reporter ([1]; agonist: LPS 0.1 ug/mL) | NF-kB reporter ([1]; agonist: MPLA […]) | IRF reporter ([2]; agonist: 3'3'-cGAMP 10 ug/mL) | IRF reporter ([2]; agonist: LPS 0.1 ug/mL) | IRF reporter ([2]; agonist: MPLA […]) | viability score [3]
COc1ccc(-c2cc(CNC(=O)C3CCC3)no2)cc1 | 1.15 ± 0.075 | 1.02 ± 0.1 | 0.934 ± 0.034 | 0.877 ± 0.052 | 1.06 ± 0.086 | 0.986 ± 0.23 | 0.995 (active)
CCOc1nc2cccc(C(=O)O)c2n1Cc1ccc(-c2ccccc2-c2nc(=O)o[nH]2)cc1 | 1.29 ± 0.17 | 1.14 ± 0.32 | 1.12 ± 0.073 | 0.886 ± 0.042 | 1.41 ± 0.38 | 1.31 ± 0.12 | 1 (active)
CC1=NN(c2ccc(C(=O)O)cc2)C(=O)C1=Cc1ccc(-c2cc(C)c(C)cc2[N+](=O)[O-])o1 | 0.951 ± 0.057 | 0.969 ± 0.076 | 0.947 ± 0.073 | 1 ± 0.066 | 0.976 ± 0.07 | 0.92 ± 0.23 | 0.997 (active)
C[C@@H](O)[C@H]1C(=O)N2C(C(=O)O)=C(SCCNC=N)C[C@H]12.O | 0.988 ± 0.074 | 1.01 ± 0.049 | 0.981 ± 0.034 | 0.897 ± 0.086 | 1.04 ± 0.089 | 1.25 ± 0.14 | 0.999 (active)
ON=C1ON=C(c2ccccc2)C1=NO | 0.867 ± 0.067 | 0.775 ± 0.038 | 0.875 ± 0.078 | 0.176 ± 0.0086 | 1.29 ± 0.078 | 1.42 ± 0.13 | 0.998 (active)
COc1ccc(Cl)c(Nc2nc3ccccc3nc2NS(=O)(=O)c2cccc(NC(=O)C(C)(C)N)c2)c1 | 0.841 ± 0.23 | 1.05 ± 0.12 | 1.11 ± 0.087 | 0.221 ± 0.013 | 1.21 ± 0.13 | 1.32 ± 0.3 | 0.592 (inactive)
O=C(c1ccc(Cl)cc1)N(c1ccccc1)C1C=CS(=O)(=O)C1 (stereo unspecified) | 0.99 ± 0.056 | 0.83 ± 0.051 | 0.823 ± 0.049 | 0.814 ± 0.031 | 1.1 ± 0.14 | 1.08 ± 0.2 | 0.981 (active)
CC(=O)N[C@@H](CS)C(=O)O | 1.1 ± 0.082 | 1.05 ± 0.096 | 1.04 ± 0.052 | 0.931 ± 0.065 | 0.982 ± 0.076 | 1.04 ± 0.087 | 0.995 (active)
COc1cccc(C2Nc3ccccc3-c3nnc(SC)nc3O2)c1OCC(=O)O (stereo unspecified) | 0.989 ± 0.099 | 0.988 ± 0.054 | 0.864 ± 0.082 | 1.03 ± 0.068 | 1.65 ± 0.11 | 1.24 ± 0.076 | 1 (active)
CC(C)(C)c1ccc(-c2nc(-c3cccc([N+](=O)[O-])c3)no2)cc1 | 1.06 ± 0.1 | 0.972 ± 0.091 | 0.964 ± 0.025 | 1.02 ± 0.071 | 1.01 ± 0.098 | 1.05 ± 0.17 | 0.995 (active)
C=CCc1ccccc1OCC(O)CNC(C)C.Cl (stereo unspecified) | 1 ± 0.24 | 0.957 ± 0.14 | 1.06 ± 0.072 | 0.809 ± 0.029 | 1.16 ± 0.24 | 1.07 ± 0.14 | 0.978 (active)
CCOC(=O)N1CCN(C(=O)CSc2ccc(-c3ccccc3)nn2)CC1 | 1.15 ± 0.086 | 1.05 ± 0.055 | 1.09 ± 0.06 | 0.931 ± 0.051 | 0.96 ± 0.1 | 0.906 ± 0.073 | 0.993 (active)
Cc1nc(-c2ccc(S(=O)(=O)NC3CCc4nc(N(C)C)ncc4C3)cc2)co1 (stereo unspecified) | 0.877 ± 0.065 | 1.21 ± 0.1 | 1.05 ± 0.053 | 1.14 ± 0.074 | 1.21 ± 0.091 | 1.35 ± 0.27 | 0.919 (active)
